# TR SRC2 fluor cs = alters Texas Red total fluorescence, flagging assay interference; TRb/SRC2 Texas Red total fluorescence interference; Potency, µM (highest dose often 106 µM), for the others: at the highest dose fluorescence change, negative = quenching; 0.29% of 280,000 active; active = well fitted curve in either direction with a large enough effect; inconclusive = small, poorly fitted or top-dose-only effect; also: % is scaled to controls: 0 for no effect and ±100 for the full control effect
#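 Flags fluorescent or light-absorbing compounds by total fluorescence, S + 2P, at 555 nm excitation and 632 nm emission. Mixture: 20 nM Texas Red SRC2 peptide, 0.6 uM human TRb LBD, 1 uM T3, 5% DMSO; compound exposure 5 h at ambient temperature.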
# ERG-DNA inh = blocks human ERG Ets domain binding to DNA; P11308; fluorescence polarization, His-ERG Ets domain / labelled DNA; Potency, µM (top dose mostly 76.9 µM), inactives show at the top dose FP activity, negative = inhibition, hits mostly inhibitors; 0.028% of 370,000 active; active = well fitted inhibition curve with a large enough effect in the polarisation, with a control signal flat; inconclusive = small, poorly fitted or top-dose-only effect, or effect the other way, or a change in a side signal; inactive = no such curve, though single readings can be large or run the other way; the % refers to the polarisation;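 also: polarization taken with two DNA probes labelled with fluorescein and Texas red; % of control where 0% means no effect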
# Target sequence (P11308 whole entry, looked up, the tested form may be a part): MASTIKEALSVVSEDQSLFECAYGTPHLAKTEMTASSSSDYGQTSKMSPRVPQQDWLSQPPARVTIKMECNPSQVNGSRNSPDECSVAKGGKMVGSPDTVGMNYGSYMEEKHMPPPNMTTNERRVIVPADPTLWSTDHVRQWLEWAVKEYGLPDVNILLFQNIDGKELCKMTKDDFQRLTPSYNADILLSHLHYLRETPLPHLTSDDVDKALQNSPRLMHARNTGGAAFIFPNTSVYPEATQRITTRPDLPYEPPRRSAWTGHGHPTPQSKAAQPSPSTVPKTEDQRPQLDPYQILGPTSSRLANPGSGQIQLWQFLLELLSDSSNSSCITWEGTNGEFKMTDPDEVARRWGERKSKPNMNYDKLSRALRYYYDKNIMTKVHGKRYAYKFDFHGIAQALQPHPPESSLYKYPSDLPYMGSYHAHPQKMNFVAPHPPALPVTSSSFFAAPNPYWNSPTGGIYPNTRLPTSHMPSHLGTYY
#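 His-tagged ERG Ets domain (1 uM in the protein solution; 300mM KCl, 50mM Tris-HCl, 1mM EDTA, 1mM DTT, pH 7.5) received compound, then a probe mix of 5 nM fluorescein-DNA and 100nM Texas-615-DNA. Fluorescence polarization was read for both dyes.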
# TRb-SRC2 inh = disrupts binding of human TR beta to SRC2; P10828; 0.065% of 280,000 active; TRbeta-SRC2 peptide binding, fluorescence polarization; receptor liganded with 1 µM T3; Potency, µM (top dose mostly 106 µM), inactives show top-dose activity change, negative = inhibition, actives largely listed as inhibitors; active = well fitted inhibition curve with a large enough effect; inconclusive = small, poorly fitted or top-dose-only effect, or effect the other way;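 also: plate controls were bound peptide for no effect and peptide without receptor for full effect; nearly all actives have a fitted effect of over 50% in size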
#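 Each compound concentration gave % activity, normalized to unbound and bound Texas Red SRC2 controls, from polarization read after 5 hr ambient incubation with T3-loaded human TRb LBD.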
# * hit, by the source's call; ? = inconclusive; · = not tested or not shown; ! = a repeat was not active; [ ] = another dose, or the depositor's remark. This is one part of a sample in which hits are shown more often than they occur. Potency is read from the fitted curve at half-maximal effect.
SMILES,TR SRC2 fluor cs,ERG-DNA inh,TRb-SRC2 inh
CCC1=C(c2ccc(C)cc2)S(=O)(=O)N=C1N1CCC(C(=O)N2CCCCC2)CC1,-3%,2%,0%
C=C[C@@H]1CN2CC[C@@H]1C[C@@H]2[C@H](O)c1ccnc2ccc(OC)cc12,·,·,-5%
CC(NC(=O)Nc1ccc(O)cc1)(C(F)(F)F)C(F)(F)F,3%,-6%,35µM*
CO[C@@H]1COC(=O)[C@H](C)NC(=O)C/C=C\[C@@H](C)[C@H](OC)COC(=O)[C@H](C)NC(=O)C/C=C\[C@H]1C,0%[11.2 µM],·,-3%[11.2 µM]
CCc1nnc(/N=C/c2c(O)n(-c3ccc(Cl)cn3)c(=O)c3ccccc23)s1,-2%,-6%,-5%
COc1ccc(CCNC(=O)CCN2C(=O)C(C)Oc3ccc(C)cc32)cc1OC (stereo not given),-1%,-3%,-6%
CCS(=O)(=O)N1CC(=O)N(c2ccc(Cl)cc2)C(C)(C(=O)NC2CCCCCC2)C1 (stereo not given),18µM*[quencher],-12%,-5%
CCOC(=O)c1cccc(NC(=O)Cn2c(=O)nc(-c3ccccc3F)c3cc(Cl)ccc32)c1,-1%,10%,-8%
Cc1ccccc1Nc1oc(-c2ccccc2)nc1-c1ccccc1F,-1%,·,8%
OCC(CO)(CO)COCC(CO)(CO)CO,4%[201 µM],·,1%[201 µM]
CC(=Nc1ccccc1N)c1c(C)cc(=O)n(O)c1O,3%,·,12%
O=C(c1cnc2c(c1)COc1ccc(Cl)cc1-2)c1ccccc1O,7.9µM*![quencher],-12%,-15%
C=CCc1ccccc1OCC(O)CN1CCN(c2ccccc2)CC1 (stereo not given),1.6µM*[quencher],-1%,?
O=C(CSc1nc2nccnc2c(=O)n1CCc1c[nH]c2ccccc12)Nc1ccccc1,?,-11%,?
Cc1cc(C)cc(S(=O)(=O)c2cn(C)c3cc(N4CCN(C)CC4)c(F)cc3c2=O)c1,·,7%,·
COc1ccccc1OCCn1c(-c2ccc(Br)cc2)nc2ccccc2c1=O,-3%,3%,12%
Cc1ccc(C)c(N2CCN(CCCNC(=O)c3ccc4nc(N5CCCCC5)sc4c3)CC2)c1,0%,9%,7%
COc1cccc(CNC(=O)C2CCCN(c3ncnc4onc(-c5ccc(F)cc5)c34)C2)c1 (stereo not given),0%,-1%,-2%
COc1cccc(CNC(=O)C2CCN(c3ncnc4c3nc3n4CCCCC3)CC2)c1,20µM*[quencher],-6%,-10%
CCOc1ccccc1NC(=O)Cc1coc2c(C)c(C)ccc12,35µM*[quencher],2%,-12%[53 µM]
Cc1sc2ncn(CC(=O)N3CCN(c4cccc(Cl)c4)CC3)c(=O)c2c1S(=O)(=O)N1CCC(C)CC1,0%,-6%,4%
COc1ccccc1NC(=O)CC(C)=O,-3%[201 µM],·,-1%[201 µM]
Cn1ccc2cc(S(=O)(=O)N3CCCN(C(=O)Nc4ccc(Br)cc4)CC3)ccc21,-6%,1%,5%
Cc1cc(O)c(-c2ccnc3cc(-c4ccccc4)nn23)cc1Cl,11µM*[quencher],0%,-6%
CC1CC(=O)N(CC(=O)Nc2ccc(OC(F)(F)F)cc2)c2ccccc2S1 (stereo not given),6%,-2%,6%
SMILES,TR SRC2 fluor cs,ERG-DNA inh,TRb-SRC2 inh
N#C/C(=C\Nc1ccc2cn[nH]c2c1)c1nc(-c2ccccc2)cs1,0%,-3%,-11%
O=c1n(Cc2ccc(F)cc2)c2ccccc2c2nc(-c3ccccc3)nn12,-1%,-1%,-11%
CC(=O)N1N=C(c2ccc(C)cc2)CC1c1cn(-c2ccccc2)nc1-c1cccs1 (stereo not given),100µM*[quencher],3%,-7%
Cc1cc(O)c(CN(C)C)c2c1C(=O)/C(=C/c1ccco1)O2,·,-12%,·
Cc1cc(C(=O)COC(=O)CNS(=O)(=O)c2ccc3ccccc3c2)c(C)n1-c1ccccc1,200µM*[quencher],-3%,-11%
Cc1cc(C)n2nc(SCC(=O)Nc3ccccc3)nc2n1,-2%,-5%,-2%
COc1ccc(-c2cn3c(n2)sc2cc(C(=O)Nc4cc(OC)cc(OC)c4)ccc23)cc1,0.0007µM*[quencher],3%,-15%
CCCCN(C)C(=O)CSc1nc2ccccc2nc1Cc1ccc(C)cc1,-2%,0%,-1%
CCOC(=O)c1c(C)oc2ncnc(N3CCN(c4ccc(C)cc4C)CC3)c12,1%,5%,4%
Cc1cccc(NC(=O)CN2C(=O)CCc3ccccc32)c1C,11µM*[quencher],-4%,-16%
CCCCCCc1ccc(C(=O)CCN(C)C)cc1,1%,·,16µM*
Cc1nc(N=Nc2cc(S(=O)(=O)O)c3cc([N+](=O)[O-])cc(S(=O)(=O)O)c3c2)c(COP(=O)(O)O)c(C=O)c1O,28µM*[quencher],·,11%
CCN(C(=O)c1cc2cc(Br)cc(OC)c2oc1=O)c1ccccc1,1%,-1%,-1%
CC(C)(C)c1ccc(C(=O)NNc2cc(N3CCOCC3)nc(N3CCOCC3)n2)cc1,1%,8%,-8%
CC(=O)c1cccc(NCc2ccccc2-c2nnc(-c3ccccc3)o2)c1,-3%,0%,-1%
